Several values for one entry are separate records, joined by “and”; a condition that tells them apart may be missing. Equal entries are not always repeated. Records with an inconclusive call do not appear. Entries that show only a call come without a potency. More than one record can exist for a structure, and the calls need not agree. Activity calls are given as the source filed them. The call rests on the fitted dose curve; in most records, active means well fitted cell-killing curve with a large enough effect in the repeat runs; inconclusive means weak or mixed curves, or effect the other way; inactive means flat fitted curve, though single readings scatter.
Experiment: qHTS assay to identify small molecule that activate the aryl hydrocarbon receptor (AhR) signaling pathway - cell viability counter screen (AID 743086); further: nearly all actives have a fitted effect of over 45% in size
Settings: HepG2-AhR-luc viability, CellTiter-Fluor, 24 h; series mostly up to 70.3 µM
Method in brief: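 HepG2-AhR-luc (HG2L7.5c1) cells, 4000/well, were preincubated 5 h at 37C, exposed to compound in qHTS format for 24 hr at 37C, then given CellTiter-Fluor for 30 min; viability was read as fluorescence in the reporter wells.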
Potency means the concentration at half of the fitted maximal effect.

| SMILES | Potency |
| --- | --- |
| CC[C@H]1OC(=O)[C@H](C)C(=O)[C@H](C)[C@@H](O[C@@H]2O[C@H](C)C[C@H](N(C)C)[C@H]2O)[C@](C)(OC)C[C@@H](C)C(=O)[C@H](C)[C@H]2N(CCCCn3cnc(-c4cccnc4)c3)C(=O)O[C@]12C | inactive and 21.1 µM (active) |
| CCCCCCCC/C=C\CCCCCCCC(=O)N(CCO)CCO | inactive |
| CC1(C)S[C@@H]2[C@H](NC(=O)[C@H](N)c3ccc(O)cc3)C(=O)N2[C@H]1C(=O)O | inactive |
| CC[C@@]1([C@@H]2O[C@@H]([C@H]3O[C@@](O)(CO)[C@H](C)C[C@@H]3C)C[C@@H]2C)CC[C@H]([C@]2(C)CC[C@]3(C[C@H](O)[C@@H](C)[C@@H]([C@@H](C)[C@@H](OC)[C@H](C)C(=O)O)O3)O2)O1 (stereo in doubt) | inactive |
| CO/N=C(\C(=O)N[C@@H]1C(=O)N2C(C(=O)[O-])=C(C[n+]3cccc4c3CCC4)CS[C@H]12)c1csc(N)n1 | inactive |
| FC(F)(F)C(F)(F)C(F)(F)C(F)(F)C(F)(F)F | inactive |
| O=C(O)C[C@H](O)C[C@H](O)/C=C/c1c(C2CC2)nc2ccccc2c1-c1ccc(F)cc1 | inactive |
| CCN(CC)CC#CCOC(=O)C(O)(c1ccccc1)C1CCCCC1 (configuration not stated) | 18.8 µM (active) |
| C[N+](C)(C)CCOP(=O)(O)OP(=O)([O-])OC[C@H]1O[C@@H](n2ccc(N)nc2=O)[C@H](O)[C@@H]1O | inactive |
| CC1(C)C[C@@H]1C(=O)N/C(=C\CCCCSC[C@H](N)C(=O)O)C(=O)O | inactive |
| CCOc1cc(CC(=O)N[C@@H](CC(C)C)c2ccccc2N2CCCCC2)ccc1C(=O)O | inactive |
| CCC(NC(C)C)C(O)c1ccc(O)c(O)c1 (configuration not stated) | inactive |
| CN1C(=O)C[C@@H](C(=O)N[C@@H](Cc2cnc[nH]2)C(=O)N2CCC[C@H]2C(N)=O)NC1=O | inactive |
| CC1(C)S[C@@H]2[C@H](NC(=O)[C@@H](NC(=O)N3CCNC3=O)c3ccccc3)C(=O)N2[C@H]1C(=O)O | inactive |
| O=C(O)c1cc2cc(Cc3cccnc3)ccc2o1 | inactive |
| O=C(O)c1ccc(NC2OC[C@@H](O)[C@H](O)[C@H]2O)cc1 (some centres not stated) | inactive |
| CCN1\C(=C/C=C/C=C/c2sc3ccccc3[n+]2CC)Sc2ccccc21 | 11.9 µM (active) and 23.7 µM (active) |
| CCCCCCOC(=O)c1cccnc1 | inactive |
| N[C@H](C(=O)O)[C@@H]1CC(Cl)=NO1 | inactive |

| SMILES | Potency |
| --- | --- |
| CCN(CC)CCn1c(=O)c(Cc2ccc(OC)cc2)nc2ccccc21 | inactive |
| CCCCC[C@H](O)/C=C/[C@@H]1[C@@H](C/C=C\CCCC(=O)O)[C@@H](O)C[C@H]1O | inactive |
| CC(C)=CCC/C(C)=C/CC/C(C)=C/CC/C(C)=C/CC1=C(C)C(=O)c2ccccc2C1=O | inactive |
| CC(C)NCC1CCc2cc(CO)c([N+](=O)[O-])cc2N1 (configuration not stated) | inactive |
| NCC(O)CC(=O)O (configuration not stated) | inactive |
| FC(F)(F)COCC(F)(F)F | inactive |
| CC1=C(/C=C/C(C)=C/C=C/C(C)=C/C=C/C=C(C)/C=C/C=C(C)/C=C/C2=C(C)CCCC2(C)C)C(C)(C)CCC1 | inactive |
| C[C@@H]1O[C@@H](OC[C@H]2O[C@@H](Oc3c(-c4ccc(OCCO)c(OCCO)c4)oc4cc(OCCO)cc(O)c4c3=O)[C@H](O)[C@@H](O)[C@@H]2O)[C@H](O)[C@H](O)[C@H]1O | inactive |
| NS(=O)(=O)c1cc(Cl)c(Cl)c(S(N)(=O)=O)c1 | inactive |
| C[C@]12O[C@H](C[C@]1(O)CO)n1c3ccccc3c3c4c(c5c6ccccc6n2c5c31)CNC4=O | 18.8 µM (active) |
| CC1(C)S[C@@H]2[C@H](N3C(=O)C(c4ccccc4)NC3(C)C)C(=O)N2[C@H]1C(=O)O (some centres not stated) | inactive |
| Nc1c(CC(=O)O)cccc1C(=O)c1ccccc1 | inactive |
| c1ccc(-c2ccc(C(c3ccccc3)n3ccnc3)cc2)cc1 (configuration not stated) | inactive |
| CNCC(=O)N[C@@H](CCCN=C(N)N)C(=O)N[C@H](C(=O)N[C@@H](Cc1ccc(O)cc1)C(=O)N[C@H](C(=O)N[C@@H](Cc1cnc[nH]1)C(=O)N1CCC[C@H]1C(=O)N[C@@H](C)C(=O)O)C(C)C)C(C)C | inactive |
| C/C=C/C1=C(C(=O)O)N2C(=O)[C@@H](NC(=O)[C@H](N)c3ccc(O)cc3)[C@H]2SC1 | inactive |
| C=N[C@@H](C(=O)N[C@@H]1C(=O)N2[C@@H]1SC(C)(C)[C@@H]2C(=O)O)c1ccccc1 | inactive |
| CO[C@H]1C[C@H](O[C@H]2[C@H](C)[C@@H](O[C@@H]3O[C@H](C)C[C@H](N(C)C)[C@H]3O)[C@@H](C)C[C@]3(CO3)C(=O)[C@H](C)[C@@H](O)[C@@H](C)[C@@H](C)OC(=O)[C@@H]2C)O[C@@H](C)[C@@H]1O | inactive |
| NC[C@H]1O[C@H](O[C@H]2[C@H](O)[C@@H](O[C@H]3O[C@H](CO)[C@@H](O)[C@H](N)[C@H]3O)[C@H](N)C[C@@H]2N)[C@H](N)C[C@@H]1O | inactive |

Reference: PubChem BioAssay (Tox21)
